The campaign covered roughly 290,000 compounds. About 27,000 (9.3%) were called active. The sample as a whole holds a higher share of actives than the screen did. Unmarked numbers belong to inactive results. No stated cut-off is given here; in the data, active means inhibition mostly above about 28% (no sharp cut-off); inactive means mostly below about 43%.
Assay: A qHTS for Small Molecule Inhibitors of Shiga Toxin; further: 0% is about no effect
Settings: Vero cells, Shiga toxin protein synthesis inhibition reporter; at 38.7 µM, hits give high values

Row | Structure (SMILES) | inhibition
1 | O=C(N/C(=C\c1ccc(O)cc1)C(=O)N1CCCCC1)c1ccccc1 | 11.3%
2 | O=[N+]([O-])c1ccccc1Nc1ccc(O)cc1 | -30.1%
3 | CCOC(=O)c1cccc(NC(=O)CCc2nnc3ccc(N4CCOCC4)nn23)c1 | -1.45%
4 | CC(=O)N1c2ccc(S(=O)(=O)N3CCC(C(=O)N4CCN(c5ccccc5)CC4)CC3)cc2CC1C (centres undefined) | -2.12%
5 | CC(=O)c1cccc(OCc2cc(C(=O)NC(C)Cc3cccnc3)no2)c1 (centres undefined) | 36.9%
6 | O=C1CN(Cc2ccccc2)S(=O)(=O)c2ccccc21 | -2.75%
7 | CCOc1ccc(/C=C2\SC(=S)N(NC(=O)c3ccncc3)C2=O)cc1OC | -10.1%
8 | COc1ccc(CCNC(=O)CS(=O)(=O)Cc2nc(-c3ccc(C)cc3)oc2C)cc1OC | 3.34%
9 | CC(=O)c1cc(CN2CCC(C(=O)Nc3cccc(-c4cscn4)c3)CC2)cs1 | 12.4%
10 | COC(=O)c1c(NC(=O)COc2ccc(Cl)cc2Cl)sc2c1CC(C)(C)NC2(C)C | -5.3%
11 | COc1ccc(-n2nnnc2-c2nc3ccccc3s2)cc1 | 77.2% (active)
12 | Cc1csc(NC(=S)Nc2cccc(Cl)c2)n1 | 126% (active)
13 | O=C(OCc1ccc([N+](=O)[O-])cc1)c1ccccn1 | 1.67%
14 | COc1ccccc1OCC(=O)Nc1c2c(nn1-c1ccc(F)cc1)CS(=O)(=O)C2 | -5.46%
15 | O=S(=O)(N/N=C\c1cccn1-c1ccccc1)c1ccc2ccccc2c1 | -11.6%
16 | COc1cccc(CNS(=O)(=O)c2csc(C(N)=O)c2)c1 | 9.09%
17 | O=C(Cc1ccccc1)N1CCN(S(=O)(=O)c2ccc([N+](=O)[O-])cc2)CC1 | -23.6%
18 | COc1cccc(CN(C)CC2CCCN(CCc3ccc(Cl)cc3)C2)c1OC (centres undefined) | -3.67%
19 | Cc1ccc(C)c(NC(=S)NNC(=S)Nc2ccc(C(C)C)cc2)c1 | 50.1% (active)
20 | Cc1cc(NC(=O)CCC(=O)N(Cc2ccccc2)C(C(=O)NC2CCCC2)c2ccc(C)o2)no1 (centres undefined) | 11.3%
21 | O=C(Nc1ccc2c(c1)OCCO2)C(c1ccc(F)cc1)N1CCCCC1 (centres undefined) | 5.25%
22 | O=C(c1ccc(F)cc1)N1CCCC(c2nc(-c3cccs3)no2)C1 (centres undefined) | 16.4%
23 | COCn1c(COc2ccccc2)nc2ccccc21 | 13.8% (active)
24 | N#CC1=C(N)Oc2c(sc3ccccc23)C1c1ccco1 (centres undefined) | 139% (active)

Row | Structure (SMILES) | inhibition
25 | COc1cccc(-c2cc3nc4c(c(N5CCC6(CC5)OCCO6)n3n2)CCCC4)c1 | 63.6% (active)
26 | Cc1ccc2nc(-c3ccncc3)cc(C(=O)Nc3ccc4c(c3)OCCO4)c2c1 | 9.13%
27 | CC1(c2ccc3ccccc3c2)NC(=O)NC1=O (centres undefined) | 9.07%
28 | O=[N+]([O-])c1ccccc1N/N=C1\CCc2ccccc21 | 50.9% (active)
29 | COc1ccc(Oc2c(Cl)cnn(-c3ccccc3)c2=O)cc1 | -10.6%
30 | Cc1ccc(SCCC(=O)NCc2ccccn2)cc1 | -6.02%
31 | COc1ccc(N2CCN(C3CCCCC3NS(=O)(=O)c3ccccc3)CC2)cc1 (centres undefined) | -5.29%
32 | CCOC(=O)c1cnc(SCc2nc(N)nc(Nc3ccc(OC)cc3)n2)nc1N | 19.9%
33 | CC(C)Cn1c(=O)c2ccccc2n2c(CCC(=O)NCc3ccccn3)nnc12 | 17.2%
34 | Cc1c(C(=O)N2CCCc3ccccc32)sc2nc(-c3ccccc3)cn12 | 21.5%
35 | COc1ccc(C2=NN(C(=O)CCC(=O)O)C(c3cccs3)C2)cc1OC (centres undefined) | -6.96%
36 | Cc1ccc(CN(C)Cc2cc(=O)oc3cc(C)c(Cl)cc23)cc1 | 7.75%
37 | Cn1c(CCCOc2ccc(Cl)cc2Cl)n[nH]c1=S | 57.3% (active)
38 | Cc1ccc2c(c1)N(CC(=O)N1CCC(O)CC1)C(=O)CO2 | 1.8%
39 | Cc1ccc(S(=O)(=O)N(CC(O)CN2CCCCC2)c2cccc([N+](=O)[O-])c2)cc1 (centres undefined) | -3.58%
40 | Cc1ccc(-c2cc(C(=O)N3CCC4(CC3)OCCO4)no2)cc1 | 58.1% (active)
41 | CCC(=O)N(CCc1ccccc1)Cc1cc2cc(C)ccc2[nH]c1=O | -0.364%
42 | NS(=O)(=O)c1ccc(CCNS(=O)(=O)c2cccc3cccnc23)cc1 | -5.83%
43 | Cn1c(CSCC(=O)Nc2ccccc2)nnc1SCc1ccccc1 | 18.4%
44 | CCOc1ccc(CCNC(=O)CCc2nnc3ccc(N4CCCC4)nn23)cc1OCC | -2.23%
45 | COCCNC(=O)c1snc2ccc(Cl)cc12 | 51.4% (active)
46 | Cc1cccnc1CCNC(=O)C1CCC(=O)N(Cc2cccc(F)c2)C1 (centres undefined) | -6.16%
47 | Cc1ccccc1-c1nc(C#N)c(NCc2ccco2)o1 | 71.9%
48 | COc1ccc(/C=C(\C#N)C(=O)ONC2=NCCCCC2)cc1 | 20.9%

Row | Structure (SMILES) | inhibition
49 | CC1CCCN(c2ccc(C(=O)NCCc3ccccc3)cn2)C1 (centres undefined) | 78.5% (active)
50 | O=C(c1cc(-c2ccc(F)cc2)on1)N1CCN(c2ccc(F)cc2)CC1 | -1.74%
51 | O=C(N/N=C/c1sc(N2CCCCC2)nc1-c1cccs1)c1cccnc1 | -9.51%
52 | COC(=O)c1sccc1NC(=O)c1ccc(Cl)cc1 | -2.96%
53 | O=C(O)c1ccc(COCC(F)(F)F)cc1 | 8.49%
54 | CCOc1ccc(NCCC(=O)c2ccc3c(c2)OCO3)cc1 | 21.5%
55 | CC(Oc1ccc(F)cc1)C(=O)N1CCN(c2ncccn2)CC1 (centres undefined) | -12.5%
56 | C=CCNC(=O)c1ccccc1SCc1c(C)noc1C | -38.8%
57 | CCOC(=O)CSc1nnc(NC(=O)C2CC(=O)N(c3ccc(F)cc3)C2)s1 (centres undefined) | -11.5%
58 | COc1ccc(N2CCN(C(=O)CSc3nnc4ncccn34)CC2)cc1 | -8.3%
59 | CC(NC(=O)CSc1nc2c(cc1C#N)CN(C)CC2)c1ccccc1 (centres undefined) | -9.63%
60 | CCN(CC)S(=O)(=O)c1ccc(C)c(NC(=O)COc2ccc(Br)cc2Cl)c1 | -7.98%
61 | COc1ccc(N2CCN(CCNC(=O)Nc3cc(Cl)ccc3Cl)CC2)cc1 | 4.24%
62 | COCCn1c(=NC(=O)c2ccccc2[N+](=O)[O-])sc2cc(S(C)(=O)=O)ccc21 | 21.4% (active)
63 | CN(C)c1ccc(N/C=C/C(=O)C(F)(F)F)cc1 | 71.1%
64 | CCOC(=O)N1CCN(S(=O)(=O)c2ccc(Br)cc2)CC1 | 9.83%
65 | O=C(COCc1cc(-c2ccc3c(c2)OCO3)on1)N1CCN(c2cccc(Cl)c2)CC1 | 4.57%
66 | Cc1ccc(-n2nc3c(c2NC(=O)c2ccc4c(c2)OCO4)CSC3)c(C)c1 | 1.3%
67 | COc1ccc(NC(=S)N2CCc3cc(OC)c(OC)cc3C2)cc1 | 11.3%
68 | CN1CCN(CCNC(=O)Nc2ccccc2[N+](=O)[O-])CC1 | 24.3%
69 | COc1ccc(OC)c(S(=O)(=O)N2CCCC(C(=O)NCCc3ccccc3)C2)c1 (centres undefined) | 9.04%
70 | S=C(Nc1cccc(Cl)c1)Nc1ccc2c(c1)OCCO2 | 61.2% (active)
71 | CCOc1ccccc1/C=N/Nc1nc2ccccc2o1 | 49% (active)
72 | CCOC(=O)c1ccc(-n2c(CCC(=O)O)ccc2-c2ccccc2)cc1 | 1.31%

Row | Structure (SMILES) | inhibition
73 | CSc1ccc(S(=O)(=O)N2CCC(C(=O)NCc3ccncc3)CC2)cc1 | -6.82%
74 | COC(=O)c1cc(CNC(=O)CC(C)c2ccccc2)ccc1OC (centres undefined) | -4.17%
75 | FC(F)Oc1ccc(NC(=S)NCc2ccco2)cc1Cl | 9.56%
76 | CN1CCN(NC(=O)c2ccc(S(=O)(=O)N3CCCCCC3)cc2)CC1 | -4.86%
77 | NC(=O)COc1ccc(NC(=O)c2ccccc2-c2ccccc2)cc1 | -16.2%
78 | O=C(Nc1cccc(S(=O)(=O)N2CCCCC2)c1)c1ccc2c(c1)OCO2 | 21.9%
79 | COC(=O)c1cc(C)sc1NC(=O)CC1Nc2ccccc2NC1=O (centres undefined) | 46.2%
80 | COc1cccc(CNc2nc(C(F)(F)F)nc3ccccc23)c1 | -1.59%
81 | Cc1oc2c(C)c3oc(=O)c(CC(=O)N[C@@H](CC(C)C)C(=O)N[C@@H](Cc4ccccc4)C(=O)O)c(C)c3cc2c1C | -6.95%
82 | Clc1ccc(-c2nc3ccccn3c2CN2CCSCC2)cc1 | 20.5%
83 | CCOC(=O)N1CCN(C(=O)c2cn(C)c3ccc(S(=O)(=O)N(CC)CC)cc3c2=O)CC1 | 2.57%
84 | Cc1ccc2c(C)c(C(=O)N3CCC(N4CCC(C(=O)NC5CC5)CC4)CC3)oc2c1 | -13.3%
85 | S=c1[nH]c(-c2cccs2)cn1-c1ccccc1 | 58.2% (active)
86 | O=C(Nc1ccncc1)c1cc2ccccc2o1 | 57.4% (active)
87 | CN(C(=O)COc1ncnc2c1cnn2-c1ccccc1)C1CCCCC1 | 20.6%
88 | O=[N+]([O-])c1ccccc1/C=C/CN1CCC(O)CC1 | -7.66%
89 | COc1ccc(/C=N/Nc2nc3ccccc3o2)cc1OC | 101% (active)
90 | C/C(=N\Nc1nc(Nc2ccccc2)nc(N2CCOCC2)n1)c1cccs1 | -5.79%
91 | Cc1cccc(-n2c(C)cc(/C=N/NC(N)=S)c2C)c1 | -4.48%
92 | CCN(CC)CCNC(=O)CCCCCn1c(=O)[nH]c2cc(C(=O)OC)ccc2c1=O | 11.7%
93 | Cc1ccsc1C(=O)N/N=C/c1ccc([N+](=O)[O-])cc1 | 64% (active)
94 | Cc1[nH]c2ccccc2c1C(=O)CN1CCCC(C)C1 (centres undefined) | -6.74%

Source: PubChem BioAssay AID2315 (National Center for Advancing Translational Sciences (NCATS), 2010)
